# Laboratory results from PubChem BioAssay (NCI).
# This is part of a sample that, as a whole, favours compounds with a hit. Of some 83,000 tested, about 20% had one in any assay.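 Testing used 96-well plates and a 48-hour single-concentration exposure. Example: -40 means 40% of the starting cells died.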 A number with no mark means an inactive call. The source made the active and inactive calls. Rule for the calls: active = growth percent below 10; inactive = the rest.
# Key:
# Assay in all cases: NCI-60 one-dose screen, 48 h (100 = growth as untreated, 0 = no growth, -100 = all killed)
# Settings in all cases: 10 µM unless noted
# NCI-H23 lung = system: NCI-H23 lung
# NCI-H226 lung = system: NCI-H226 lung
# NCI-H322M lung = system: NCI-H322M lung
# HOP-62 NSCLC = system: HOP-62 NSCLC
# NCI-H460 lung = system: NCI-H460 lung
# HOP-92 NSCLC = system: HOP-92 NSCLC
# NCI-H522 lung = system: NCI-H522 lung
# A549/ATCC NSCLC = system: A549/ATCC NSCLC
# 786-0 renal = system: 786-0 renal
# COLO 205 colon = system: COLO 205 colon
Structure (SMILES),growth (NCI-H23 lung),growth (NCI-H226 lung),growth (NCI-H322M lung),growth (HOP-62 NSCLC),growth (NCI-H460 lung),growth (HOP-92 NSCLC),growth (NCI-H522 lung),growth (A549/ATCC NSCLC),growth (786-0 renal),growth (COLO 205 colon)
c1cnc2nc3c(cc2c1)oc1ccccc13,95.9%,93.2%,99.9%,108%,95.2%,90.3%,89.1%,87.3%,89.4%,109%
O=C1OC(=O)C2C1CC=CC2c1ccccc1 (stereo not given),84.7%,90.6%,102%,78.8%,75.5%,85.3%,93.6%,88%,94.9%,93.7%
O=c1[nH]nc(-c2ccc(Br)cc2)cc1Cc1ccc(O)cc1,98.5%,85.6%,126%,109%,103%,51.8%,89.5%,56.7%,103%,98.8%
COc1ccc(-c2c[nH]c(C(=O)O)c2-c2cc(OC)c3c(c2OC)OCO3)cc1,98.9%,95.3%,95%,95.6%,102%,110%,97%,103%,104%,102%
O=C(Cc1ccc(/C=C/C(=O)c2ncc[nH]2)cc1)Nc1ccc(C(F)(F)F)cc1,33.4%,78.9%,71.5%,25.8%,27.1%,70%,54.7%,30.8%,-43.1% (active),36.3%
CC(C)(C#N)N1CCN(c2ccccc2Cl)CC1,98.8%,103%,94.8%,102%,104%,98%,90.9%,95.1%,97.9%,113%
C=C1C(=O)O[C@H]2[C@H]1CC/C(COC(=O)CCCc1c[nH]c3ccccc13)=C\CC[C@@]1(C)O[C@@H]21,65.9%,76.7%,104%,89.8%,85.9%,44.6%,39.9%,72%,14.2%,64.8%
COc1ccc(C(O)c2cc3c(N)c(C(=O)Nc4cccc(OC)c4)sc3nc2C)cc1 (stereo not given),30%,45.9%,38.8%,26.5%,1.65% (active),37%,-27.4% (active),9.44% (active),33.9%,-42.8% (active)
Cc1[nH]n(C(=O)c2ccncc2)c(=O)c1N=Nc1ccc(F)c(Cl)c1,92.1%,91.9%,110%,95.8%,109%,89.7%,103%,107%,92.9%,126%
COc1ccccc1Nc1cc(O)c2c(=O)cc(-c3ccccc3)oc2c1,51.5%,76.8%,80.1%,35.6%,11.4%,62.2%,7.64% (active),33.7%,49.2%,76.8%
CCCCCCNC(=O)Oc1ccc(/C(=C(/CC)Cc2ccccc2)c2ccc(OCCN(CC)CC)cc2)cc1,88%,89.3%,87.5%,88.8%,-41.3% (active),42.3%,74.5%,56.2%,63.7%,-48.6% (active)
COc1ccc(C(=O)c2cc3c(N)c(C(=O)Nc4cccc(Cl)c4)sc3nc2C)cc1,35.1%,61.9%,57.2%,44.9%,13.1%,86.9%,-4.67% (active),32.3%,51.6%,-1.48% (active)
Fc1ccc(C2CC(c3cccc(Nc4ccncc4)c3)=NN2c2ccc(Cl)cc2)cc1 (stereo not given),88.6%,91.4%,78%,64.9%,-53.9% (active),52.2%,83.1%,52.6%,104%,-59.8% (active)
Cc1ccc(C2CC(c3cccc(Nc4ccncc4)c3)=NN2c2ccccc2)cc1 (stereo not given),-69.3% (active),28.9%,-87.4% (active),-67% (active),-77.8% (active),-90.7% (active),-65.1% (active),-60.2% (active),22.1%,-69% (active)
COc1ccc(C2CC(c3cccc(Nc4ccncc4)c3)=NN2c2cc(Cl)cc(Cl)c2)cc1 (stereo not given),80.2%,87.6%,75.9%,25.1%,-77.6% (active),54.9%,4.77% (active),26.5%,99.2%,-55.1% (active)
Cc1ccc(-c2csc(/N=C3\C(=O)Nc4ccccc43)n2)cc1,23.5%,62.1%,47.1%,25.3%,8.52% (active),-16.1% (active),-57.6% (active),23%,14.7%,-15.6% (active)
FC(F)(F)c1cccc(Nc2ccccc2)c1,94.2%,97.6%,109%,105%,104%,101%,98.6%,97.3%,101%,105%
COc1cc2nc(-c3ccc(C(F)(F)F)cc3)cc(OCCCN3CCC(O)CC3)c2cc1OC,57.9%,-9.29% (active),61.1%,45.3%,16.5%,19.9%,10.5%,27.7%,42.7%,26.5%
N#Cc1c(Nc2ccccc2)nn2cc(-c3nc4ccccc4s3)c(N)nc12,60.3%,65.6%,86.2%,92.9%,61.8%,80.6%,72.8%,80.6%,76.3%,114%
Clc1cc(Cl)cc(N2N=C(c3cccc(Nc4ccncc4)c3)CC2c2ccc(Br)cc2)c1 (stereo not given),64.4%,85.7%,73.1%,33.7%,-81.8% (active),65.8%,69.7%,19.1%,105%,-40.5% (active)
CCn1cc(C2NC(=O)c3ccccc3N2)c2cccc(C)c21 (stereo not given),30.1%,57.2%,36.7%,31.6%,1.6% (active),80.5%,-39.8% (active),18.4%,39.4%,-17.3% (active)
CC(C)CN(C(=O)c1ccc(Cl)cc1)c1c(N)n(CC(C)C)c(=O)[nH]c1=O,95.8%,98.7%,103%,90.6%,88.4%,80.6%,98.8%,98.8%,91.4%,122%
CC(=O)CCSc1ccc(OC(C)=O)cc1,100%,101%,103%,98%,106%,79.8%,82.3%,88.3%,100%,116%
NC(=S)N/N=C(/c1ccccc1)c1ccccc1N,94.9%,82.2%,91.8%,98.5%,102%,102%,88.9%,87.3%,101%,108%
CC(Oc1ccc(C(=O)NS(=O)(=O)C(C)(C)C)cc1C(F)(F)F)c1ccc(Oc2ccccc2)cn1 (stereo not given),83.8%,81.5%,88.3%,78.2%,96.9%,73.1%,17.2%,94.5%,77.7%,77.1%
O=C1Nc2c(ccc(Cl)c2Cl)/C1=C/c1ccccn1,81.5%,93.5%,93.4%,88.5%,97.6%,66.2%,71%,13%,12.5%,108%
Cc1cc(Nc2cccc(C(F)(F)F)c2)n2c(nc3ccccc32)c1C#N,25.1%,40.1%,36.9%,53.6%,17%,-2.32% (active),20.7%,43.7%,58.9%,36.9%
O=C(/C=C\c1ccc(OCCCCCC[P+](c2ccccc2)(c2ccccc2)c2ccccc2)cc1)c1ccc2c(c1)OCCO2,3.95% (active),-0.25% (active),22.3%,-21.8% (active),-12.4% (active),-29.2% (active),-6.94% (active),12.1%,5.76% (active),-58.6% (active)
